Measurements taken from PubChem BioAssay (NCI).
About 83,000 compounds went through this panel and 20% of them were active in at least one assay; those are over-represented in the sample as a whole.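 Cells were grown in 96-well plates and exposed to the test compound at a single concentration for 48 hours; results are reported as percent growth, with values below 10 considered active.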 The source made the active and inactive calls.

Each compound was assayed on SF-295 CNS (assay: NCI-60 one-dose screen, 48 h (100 = growth as untreated, 0 = no growth, -100 = all killed)). Details: 10 µM unless noted.

**Q.** `CC(C)Cc1ccc(C(C)C(=O)NCc2ccc(Cn3c(=O)sn(-c4ccc(Cl)cc4)c3=O)cc2)cc1` (stereo not given) was tested. Which growth did it give?
**A.** Its growth is 80.9% (inactive).

**Q.** For `COc1ccc(Cn2nc3c(c2-c2cc(OC)c(OC)c(OC)c2)-c2oncc2CC3)cc1`, which growth is on record?
**A.** The growth was 77.2% (inactive).

**Q.** For `Cc1ccc(C(c2c(O)c3cc(Br)ccc3[nH]c2=O)c2c(O)c3cc(Br)ccc3[nH]c2=O)cc1`, which growth is on record?
**A.** Its growth is 75.6% (inactive).

**Q.** How did the growth turn out when `CN1CCN(Cc2ccc(NC(=O)c3cncc(C#Cc4cnccc4C(F)(F)F)c3)cc2C(F)(F)F)CC1` was run?
**A.** The growth was 88.6% (inactive).

**Q.** Which growth does the source give for `COc1ccc(/C=C/c2n[nH]c3ccc(N4CCOC4=O)cc23)cc1` here?
**A.** Its growth is 32.8% (inactive).

**Q.** Which growth does the source give for `COc1cc2nnn3c4ncccc4c(N=O)c3c2cc1OC` here?
**A.** Its growth is 111% (inactive).

**Q.** `Cc1cc2nc(-c3ccccc3)c(-c3ccccc3)nc2cc1C` was tested. Which growth did it give?
**A.** The growth was 90% (inactive).

**Q.** For `Cc1ccc2[nH]c(=O)cc(-n3nncc3COc3ccc(C=O)cc3)c2c1`, which growth is on record?
**A.** The growth was 104% (inactive).

**Q.** Which growth does the source give for `CCCOc1nc(SCCC)nc2c1cnn2-c1ccccc1` here?
**A.** The growth was 108% (inactive).

**Q.** For `NC(=O)c1cccc(-c2ccccc2N2CCCCC2)c1`, which growth is on record?
**A.** The growth was 89.4% (inactive).

**Q.** Which growth does the source give for `COc1cc2ncnc(Nc3ccc(C(=O)/C=C/c4ccc(C(F)(F)F)cc4F)cc3)c2cc1OC` here?
**A.** Its growth is 95.8% (inactive).

**Q.** `CC(=O)OCCCCCNc1ccccc1` was tested. Which growth did it give?
**A.** Its growth is 110% (inactive).

**Q.** Which growth does the source give for `O=C(Nc1sc2c(c1C(=O)O)CCCC2)c1cccc(C(F)(F)F)c1` here?
**A.** Its growth is 85.1% (inactive).

**Q.** `CCN1C(=O)N(CC)C2NC(SC)=NC21` (stereo not given) was tested. Which growth did it give?
**A.** Its growth is 101% (inactive).

**Q.** How did the growth turn out when `C/C(=C(/c1ccccc1)c1ccc(OCC(O)CN2CCOCC2)cc1)c1ccccc1` (stereo not given) was run?
**A.** Its growth is 108% (inactive).
